These results are taken from PubChem BioAssay.

Results filed as inconclusive are left out. Activity calls are given as the source filed them. Unless noted, the rule behind the calls is not given here.

A short description of assay [1]: modulation of C. elegans fzo-1 (AID 1259413).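 Note: fzo-1 mutant C. elegans worms in liquid wells.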 Particulars: C. elegans fzo-1 modulator screen, mean read-out; stronger effect = higher value.
The nature of assay [2]: EMT-state selective cytotoxicity in co-culture – imaging, PC-3E GFP, TEM4-18 mCherry, primary screen (AID 1345086;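 active = compounds killing one labelled cell type while sparing the other, by normalised counts and ratio limits, not self-fluorescent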;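 for all read-outs here: cells exposed to compound for 72 h before imaging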;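 for red/green cell ratio (normalised): normalised mesenchymal count divided by normalised epithelial count so high means epithelial killing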). Particulars: PC-3E GFP / TEM4-18 mCherry co-culture, imaging cell counts, at 1 µM; for red/green cell ratio (normalised): actives lie on both sides, counts scaled to control wells, 1 = unselective.
Assay [3] in a line: viability loss in pontine glioma line – cell-based, SU-DIPG-XVII, MIPE5.0, CellTiter-Glo, qHTS, dose response (AID 1347060; cut-off not given, nearly all actives have AC50 up to about 26 µM;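 for AC50: cells exposed to compound for 48 hours before viability readout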). Particulars: CellTiter-Glo ATP luminescence.
A short description of assay [4]: viability loss in pontine glioma line – cell-based, SU-DIPG-XIII, MIPE5.0, CellTiter-Glo, qHTS, dose response (AID 1347064; cut-off not given, nearly all actives have AC50 up to about 23 µM;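 for AC50: cells exposed to compound for 48 hours before the viability read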). Particulars: CellTiter-Glo ATP luminescence. In general terms: Cellular ATP, detected with luciferase, serves as a proxy for viable cell number.
In assay [5] the test system is Aerobactin synthetase IucA (Klebsiella pneumoniae). The assay can be described thus: inhibition of K. pneumoniae IucA enzyme – biochemical, Tocris library, absorbance (AID 1345561).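 Note: 100% = enzyme without compound and 0% = no enzyme.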 Particulars: purified IucA enzyme assay, absorbance (OD) read-out; stronger effect = lower value;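 tested at 8 µM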.
Assay [6] in a line: viability loss in pontine glioma line – cell-based, SU-DIPG-XIII, MIPE4.0, CellTiter-Glo, qHTS, dose response (AID 1347061; cut-off not given, nearly all actives have AC50 up to about 37 µM;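 note: cells exposed to compound for 48 hours before readout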). To be noted: CellTiter-Glo ATP luminescence.
Assay [7] in a line: viability loss in pontine glioma line – cell-based, SU-DIPG-IV, MIPE4.0, CellTiter-Glo, qHTS, dose response (AID 1347063; cut-off not given, nearly all actives have AC50 up to about 30 µM;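 note: compound exposure lasted 48 hours before the viability readout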). To be noted: CellTiter-Glo ATP luminescence.
Assay [8] is described as follows: viability loss in pontine glioma line – cell-based, JHH-DIPG-1, MIPE4.0, CellTiter-Glo, qHTS, dose response (AID 1347062; cut-off not given, nearly all actives have AC50 up to about 27 µM;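 for AC50: cells exposed to compound for two days before readout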). Particulars: JHH-DIPG-1 viability, CellTiter-Glo ATP luminescence.
The mark [9] stands for this setting: measured here: epithelial PC-3E GFP cell survival.
Where [10] appears, read: measured here: mesenchymal TEM4-18 mCherry cell survival.

Regarding `Nc1[nH]c(=O)ncc1F`, in assay [1], the mean signal is 243 (inactive). Moreover, the red/green cell ratio (normalised) in assay [2] is 1.01 (inactive). Also, the figures for the normalised cell number in assay [2] (setting [9]) and in assay [2] (setting [10]) were 0.89 and 0.9, respectively. The result in assay [3] and in assay [4] was inactive.

Usually remaining activity stands for the signal under treatment as a percentage of the control signal. As for `O=C(NCCO[N+](=O)[O-])c1cccnc1`, in assay [1], the mean signal is 264 (inactive). Moreover, the red/green cell ratio (normalised) in assay [2] was 0.94 (inactive). The results for the normalised cell number in assay [2] (setting [9]) and in assay [2] (setting [10]) were 1.18 and 1.11, respectively. In addition, in assay [5], the remaining activity was 106% (inactive). Moreover, the molecule was called inactive in assay [3], in assay [6] and in assay [7].

For the molecule `COc1ccccc1OCC(O)CN1CCN(CC(=O)Nc2c(C)cccc2C)CC1` (stereo not given), in assay [1], the mean signal is 263 (inactive). Besides, the red/green cell ratio (normalised) in assay [2] is 0.78 (inactive). The values for the normalised cell number in assay [2] (setting [9]) and in assay [2] (setting [10]) were 1.24 and 0.96, respectively. Moreover, the result in assay [3], in assay [6], in assay [8], in assay [7] and in assay [4] was inactive.

One may read the AC50 as the midpoint of the concentration-response curve, whichever way the signal moves. Turning to `CCCc1nc(C)c2c(=O)[nH]c(-c3cc(S(=O)(=O)N4CCN(CC)CC4)ccc3OCC)nn12`, the mean signal in assay [1] is 298 (inactive). The red/green cell ratio (normalised) in assay [2] is 0.94 (inactive). The figures for the normalised cell number in assay [2] (setting [9]) and in assay [2] (setting [10]) were 1.1 and 1.03, respectively. Besides, the molecule was called inactive in assay [3] and in assay [4]. Further, the values for the AC50 in assay [6], in assay [8] and in assay [7] were 13.2 µM (active), 18.7 µM (active) and 4.18 µM (active), respectively.

With `CNS(=O)(=O)Cc1ccc2[nH]cc(CCN(C)C)c2c1`, in assay [1], the mean signal is 224 (inactive). Moreover, in assay [2], the red/green cell ratio (normalised) is 1.17 (inactive). The normalised cell number came out at 1.07 in assay [2] (setting [9]) and 1.25 in assay [2] (setting [10]). The remaining activity in assay [5] is 127% (inactive). Besides, the molecule was classed as inactive in assay [6], in assay [8] and in assay [7].

As for `CCc1c2c(nc3ccc(OC(=O)N4CCC(N5CCCCC5)CC4)cc13)-c1cc3c(c(=O)n1C2)COC(=O)[C@]3(O)CC`, in assay [1], the mean signal is 270 (inactive). Besides, in assay [2], the red/green cell ratio (normalised) is 1.07 (inactive). The normalised cell number in assay [2] (setting [9]) worked out at 0.32; in assay [2] (setting [10]), 0.34. In assay [5], the remaining activity is 108% (inactive). Moreover, the AC50 in assay [3] is 0.263 µM (active); in assay [7], 4.69 µM (active).

Turning to `COc1ccc(C2CNC(=O)C2)cc1OC1CCCC1` (stereo not given), the mean signal in assay [1] was 251 (inactive). Moreover, in assay [2], the red/green cell ratio (normalised) is 0.93 (inactive). Also, the normalised cell number in assay [2] (setting [9]) came out at 1.05; in assay [2] (setting [10]), 0.97. The remaining activity in assay [5] is 98.4% (inactive). The call in assay [3], in assay [8], in assay [7] and in assay [4] was inactive.

As to `CCN(CC)CCOc1ccc(/C(=C(\Cl)c2ccccc2)c2ccccc2)cc1`, the mean signal in assay [1] is 199 (inactive). Further, the red/green cell ratio (normalised) in assay [2] is 1.05 (inactive). Also, the normalised cell number in assay [2] (setting [9]) was 1.43; in assay [2] (setting [10]), 1.5. Further, the results for the AC50 in assay [3] and in assay [4] were 8.33 µM (active) and 11.8 µM (active), respectively.

Consider `COc1ccccc1N1CCN(CC(O)COc2cccc3ccccc23)CC1` (stereo not given), for which the mean signal in assay [1] is 202 (inactive). The red/green cell ratio (normalised) in assay [2] is 0.7 (inactive). Also, the normalised cell number in assay [2] (setting [9]) stood at 1.13; in assay [2] (setting [10]), 0.8. In addition, the remaining activity in assay [5] was 100% (inactive). Moreover, the molecule was called inactive in assay [6] and in assay [8].

With `Clc1ccccc1C(c1ccccc1)(c1ccccc1)n1ccnc1`, the mean signal in assay [1] was 209 (inactive). In assay [2], the red/green cell ratio (normalised) was 1.09 (inactive). For the same molecule, the figures for the normalised cell number in assay [2] (setting [9]) and in assay [2] (setting [10]) were 1.31 and 1.43, respectively. Moreover, the AC50 in assay [3] was 23.5 µM (active). The molecule was called inactive in assay [6], in assay [8] and in assay [7].

Consider `CC(C)(C#N)c1cc(Cn2cncn2)cc(C(C)(C)C#N)c1`, for which, in assay [1], the mean signal is 266 (inactive). The red/green cell ratio (normalised) in assay [2] is 1.37 (inactive). The results for the normalised cell number in assay [2] (setting [9]) and in assay [2] (setting [10]) were 0.74 and 1.02, respectively. Moreover, the outcome in assay [3], in assay [6] and in assay [8] was inactive.

In the case of `COc1cc2nc(N3CCN(C(=O)C4CCCO4)CC3)nc(N)c2cc1OC` (stereo not given), in assay [1], the mean signal was 236 (inactive). Further, in assay [2], the red/green cell ratio (normalised) is 0.95 (inactive). In addition, the normalised cell number was determined as 0.99 in assay [2] (setting [9]) and 0.94 in assay [2] (setting [10]). For the same molecule, in assay [5], the remaining activity was 115% (inactive). Further, the result in assay [6], in assay [8] and in assay [7] was inactive.

Consider `COCCCC/C(=N\OCCN)c1ccc(C(F)(F)F)cc1`, for which the mean signal in assay [1] is 245 (inactive). For the same molecule, the red/green cell ratio (normalised) in assay [2] was 0.92 (inactive). The values for the normalised cell number in assay [2] (setting [9]) and in assay [2] (setting [10]) were 1.1 and 1.01, respectively. Further, the remaining activity in assay [5] was 125% (inactive). The outcome in assay [8] and in assay [7] was inactive.

Take `COc1cc2nc(N3CCN(C(=O)C4COc5ccccc5O4)CC3)nc(N)c2cc1OC` (stereo not given): the mean signal in assay [1] is 219 (inactive). In addition, the red/green cell ratio (normalised) in assay [2] was 0.65 (inactive). Besides, the normalised cell number was 1.28 in assay [2] (setting [9]) and 0.83 in assay [2] (setting [10]). In addition, the molecule was classed as inactive in assay [6].

On to `Cc1cnc(NC(=O)C2=C(O)c3ccccc3S(=O)(=O)N2C)s1`, for which the mean signal in assay [1] is 257 (inactive). Moreover, the red/green cell ratio (normalised) in assay [2] was 0.91 (inactive). Also, the normalised cell number in assay [2] (setting [9]) was 1.16; in assay [2] (setting [10]), 1.05. The molecule was called inactive in assay [3], in assay [8], in assay [7] and in assay [4].

In the case of `CNNCc1ccc(C(=O)NC(C)C)cc1`, the mean signal in assay [1] was 227 (inactive). In addition, the red/green cell ratio (normalised) in assay [2] was 1.09 (inactive). In addition, the results for the normalised cell number in assay [2] (setting [9]) and in assay [2] (setting [10]) were 0.95 and 1.03, respectively. Besides, the molecule was classed as inactive in assay [3], in assay [6], in assay [8] and in assay [4].

With `CC(C)NCC(O)COc1ccc(CCOCC2CC2)cc1` (stereo not given), in assay [1], the mean signal was 281 (inactive). For the same molecule, the red/green cell ratio (normalised) in assay [2] was 0.81 (inactive). The figures for the normalised cell number in assay [2] (setting [9]) and in assay [2] (setting [10]) were 1.26 and 1.02, respectively. Moreover, the remaining activity in assay [5] is 100% (inactive). Further, the result in assay [3], in assay [6], in assay [8], in assay [7] and in assay [4] was inactive.

On to `Oc1ccc(C2CNCCc3c2cc(O)c(O)c3Cl)cc1` (stereo not given), for which the mean signal in assay [1] was 286 (inactive). For the same molecule, the red/green cell ratio (normalised) in assay [2] is 1.06 (inactive). Moreover, the normalised cell number in assay [2] (setting [9]) came out at 1.1; in assay [2] (setting [10]), 1.17. The remaining activity in assay [5] is 110% (inactive). Further, the call in assay [3], in assay [6], in assay [8] and in assay [4] was inactive.

For `CN1CCC(=C2c3ccccc3CCc3sccc32)CC1`, the mean signal in assay [1] was 277 (inactive). In assay [2], the red/green cell ratio (normalised) was 0.85 (inactive). For the same molecule, the values for the normalised cell number in assay [2] (setting [9]) and in assay [2] (setting [10]) were 1.11 and 0.94, respectively. In assay [3], the molecule was called inactive. Further, in assay [6], the AC50 is 16.6 µM (active).
